Results: PubChem BioAssay (NCI)
This is part of a sample that, as a whole, favours compounds with a hit. Of some 83,000 tested, about 20% had one in any assay.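 In brief: 96-well plates, 48 h treatment, single concentration, percent growth endpoint.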 The source made the active and inactive calls. How the source made its calls: active means growth percent below 10; inactive means the rest.

What was measured:
Assay in all cases: NCI-60 one-dose screen, 48 h (100 = growth as untreated, 0 = no growth, -100 = all killed)
DU-145 prostate = conditions: 10 µM unless noted
K-562 leukemia = conditions: 10 µM unless noted
MALME-3M melanoma = conditions: 10 µM unless noted
RXF 393 renal = conditions: 10 µM unless noted
SF-268 CNS = conditions: 10 µM unless noted
SF-295 CNS = conditions: 10 µM unless noted
SF-539 CNS = conditions: 10 µM unless noted
UACC-257 melanoma = conditions: 10 µM unless noted
M14 melanoma = conditions: 10 µM unless noted
HT29 colon = conditions: 10 µM unless noted
SNB-75 CNS = conditions: 10 µM unless noted
SNB-19 CNS = conditions: 10 µM unless noted
U251 CNS = conditions: 10 µM unless noted
PC-3 prostate = conditions: 10 µM unless noted
SK-MEL-5 melanoma = conditions: 10 µM unless noted
UACC-62 melanoma = conditions: 10 µM unless noted
LOX IMVI melanoma = conditions: 10 µM
SK-MEL-28 melanoma = conditions: 10 µM unless noted
MDA-MB-231 breast = conditions: 10 µM unless noted
HCT-15 colon = conditions: 10 µM unless noted

Measured: growth

CC(C)(C)CC(C)(C)c1ccc(OCCOCCSC(=N)N)cc1
inactive: DU-145 prostate 53.8% | SF-268 CNS 69% | SF-295 CNS 36.9% | SF-539 CNS 64.3% | UACC-257 melanoma 73% | SNB-75 CNS 74.8% | SNB-19 CNS 73.6% | U251 CNS 35.9% | PC-3 prostate 42.6% | UACC-62 melanoma 75.7%
active: K-562 leukemia 3.14% | MALME-3M melanoma -60.8% | RXF 393 renal -36.3% | M14 melanoma -67.7% | HT29 colon -7.31% | SK-MEL-5 melanoma -70.2% | LOX IMVI melanoma -81% | SK-MEL-28 melanoma -57.1%

COc1cc([C@@H]2c3cc4c(cc3[C@H](OC3OC5COC(c6ccccc6)OC5C(O)C3O)[C@H]3COC(=O)[C@H]23)OCO4)cc(OC)c1OC (some centres undefined)
active: PC-3 prostate 8.28% | SK-MEL-5 melanoma -33.3%
inactive: DU-145 prostate 57% | K-562 leukemia 15.9% | MDA-MB-231 breast 66.3% | RXF 393 renal 65.7% | SF-268 CNS 29.3% | SF-295 CNS 35.8% | SF-539 CNS 19.4% | UACC-257 melanoma 57.5% | M14 melanoma 33.2% | HCT-15 colon 41.1% | HT29 colon 23.2% | SNB-75 CNS 75.9% | SNB-19 CNS 79.9% | U251 CNS 55.8% | UACC-62 melanoma 79.4% | LOX IMVI melanoma 30.2% | SK-MEL-28 melanoma 58.3%

O=C(Cc1nc2cc(Cl)c(Cl)cc2nc1CC(=O)c1ccccc1)c1ccccc1
inactive: DU-145 prostate 82.5% | K-562 leukemia 47.4% | MALME-3M melanoma 67.5% | RXF 393 renal 81.1% | SF-268 CNS 79.2% | SF-295 CNS 69.5% | SF-539 CNS 62.1% | UACC-257 melanoma 93.6% | M14 melanoma 75.2% | HCT-15 colon 69.6% | HT29 colon 65.3% | SNB-75 CNS 70.4% | U251 CNS 86.6% | PC-3 prostate 59.4% | SK-MEL-5 melanoma 90.3% | UACC-62 melanoma 56.9% | LOX IMVI melanoma 62.2% | SK-MEL-28 melanoma 91.1%

OC(CSc1ccccc1)CN1CCN(c2ccc(Cl)cc2)CC1 (centres undefined)
inactive: DU-145 prostate 110% | K-562 leukemia 78.3% | MDA-MB-231 breast 94.7% | RXF 393 renal 95.7% | SF-268 CNS 103% | SF-295 CNS 94.3% | SF-539 CNS 96.8% | UACC-257 melanoma 101% | M14 melanoma 100% | HCT-15 colon 96.1% | HT29 colon 101% | SNB-75 CNS 91.3% | U251 CNS 95.2% | PC-3 prostate 94.3% | SK-MEL-5 melanoma 89.2% | UACC-62 melanoma 82.2% | LOX IMVI melanoma 93% | SK-MEL-28 melanoma 110%

Oc1ccccc1N=Cc1ccccc1
inactive: DU-145 prostate 83.5% | K-562 leukemia 48.6% | MALME-3M melanoma 95.6% | RXF 393 renal 117% | SF-268 CNS 89.9% | SF-295 CNS 111% | SF-539 CNS 108% | UACC-257 melanoma 94.3% | M14 melanoma 87.6% | HT29 colon 102% | SNB-75 CNS 132% | SNB-19 CNS 93.7% | PC-3 prostate 36.5% | SK-MEL-5 melanoma 65.2% | UACC-62 melanoma 98.8% | LOX IMVI melanoma 54.7% | SK-MEL-28 melanoma 119%

Nc1ccc(Oc2ccccc2)c(Cl)c1
inactive: DU-145 prostate 104% | K-562 leukemia 115% | MDA-MB-231 breast 111% | RXF 393 renal 100% | SF-268 CNS 93% | SF-295 CNS 92.1% | SF-539 CNS 91.7% | UACC-257 melanoma 94.7% | M14 melanoma 94.6% | HCT-15 colon 92.6% | HT29 colon 104% | SNB-19 CNS 102% | U251 CNS 84.1% | PC-3 prostate 100% | SK-MEL-5 melanoma 95.6% | UACC-62 melanoma 107% | LOX IMVI melanoma 103% | SK-MEL-28 melanoma 106%

COC(=O)[C@]1(C)CCC[C@]2(C)c3ccc(C(C)C)cc3C(=O)[C@@H](Br)[C@@H]12
inactive: DU-145 prostate 102% | K-562 leukemia 72.4% | MDA-MB-231 breast 82.9% | RXF 393 renal 74.2% | SF-268 CNS 102% | SF-295 CNS 91.4% | SF-539 CNS 98.2% | UACC-257 melanoma 92.5% | M14 melanoma 90.6% | HT29 colon 76.2% | SNB-75 CNS 80.4% | SNB-19 CNS 98.3% | U251 CNS 91.1% | PC-3 prostate 86.8% | SK-MEL-5 melanoma 90.4% | UACC-62 melanoma 90.6% | LOX IMVI melanoma 79.7% | SK-MEL-28 melanoma 100%

CC(=O)c1ccc2c(c1)CCc1ccccc1-2
inactive: DU-145 prostate 115% | K-562 leukemia 115% | MDA-MB-231 breast 109% | RXF 393 renal 97.4% | SF-268 CNS 101% | SF-295 CNS 94.2% | SF-539 CNS 96.8% | UACC-257 melanoma 98.2% | M14 melanoma 107% | HCT-15 colon 93.9% | HT29 colon 102% | SNB-75 CNS 87.1% | SNB-19 CNS 103% | U251 CNS 95.6% | PC-3 prostate 100% | SK-MEL-5 melanoma 99.6% | UACC-62 melanoma 109% | LOX IMVI melanoma 113% | SK-MEL-28 melanoma 101%

O=C1C=CC(=O)N1c1ccc(O)cc1
inactive: DU-145 prostate 117% | K-562 leukemia 91.1% | MDA-MB-231 breast 94.7% | RXF 393 renal 110% | SF-268 CNS 109% | SF-295 CNS 114% | SF-539 CNS 111% | UACC-257 melanoma 106% | M14 melanoma 105% | HCT-15 colon 102% | HT29 colon 112% | SNB-75 CNS 98.1% | SNB-19 CNS 103% | U251 CNS 99.9% | PC-3 prostate 98.3% | SK-MEL-5 melanoma 102% | UACC-62 melanoma 95.4% | LOX IMVI melanoma 99.8% | SK-MEL-28 melanoma 107%

COc1ccc(/C=C2/C(=O)ON=C2C)cc1
inactive: DU-145 prostate 109% | K-562 leukemia 100% | MDA-MB-231 breast 96.8% | RXF 393 renal 102% | SF-268 CNS 104% | SF-295 CNS 110% | SF-539 CNS 107% | UACC-257 melanoma 100% | M14 melanoma 109% | HCT-15 colon 112% | HT29 colon 99.2% | SNB-75 CNS 106% | SNB-19 CNS 106% | PC-3 prostate 97.6% | SK-MEL-5 melanoma 103% | UACC-62 melanoma 90.3% | LOX IMVI melanoma 99.4% | SK-MEL-28 melanoma 106%

CCCCC(CCc1ccc([N+](=O)[O-])cc1)(C(C)=O)C(=O)OCC (centres undefined)
inactive: DU-145 prostate 102% | K-562 leukemia 99.7% | MDA-MB-231 breast 98.2% | RXF 393 renal 85.8% | SF-268 CNS 95.9% | SF-295 CNS 99.2% | SF-539 CNS 94.7% | UACC-257 melanoma 99.1% | M14 melanoma 96.7% | HT29 colon 94.2% | SNB-75 CNS 85.1% | SNB-19 CNS 108% | U251 CNS 95.3% | PC-3 prostate 81.2% | SK-MEL-5 melanoma 93.2% | UACC-62 melanoma 97.5% | LOX IMVI melanoma 95.8% | SK-MEL-28 melanoma 100%

COc1cc(/C=C2\SC(=S)N(/C=C/c3nc4ccccc4[nH]c3=O)C2=O)cc(OC)c1OC
inactive: DU-145 prostate 97.7% | K-562 leukemia 88.1% | MDA-MB-231 breast 80.1% | RXF 393 renal 77.7% | SF-268 CNS 77.5% | SF-295 CNS 88.4% | SF-539 CNS 95.2% | UACC-257 melanoma 79.2% | M14 melanoma 75.4% | HCT-15 colon 91.7% | HT29 colon 90.6% | SNB-75 CNS 66.9% | SNB-19 CNS 97.5% | PC-3 prostate 95.2% | SK-MEL-5 melanoma 82.7% | UACC-62 melanoma 81.9% | LOX IMVI melanoma 56.7% | SK-MEL-28 melanoma 90.5%

CN(C)c1ccc2cc3c(cc2c1)Oc1ccccc1N3.[Cl][Zn][Cl]
inactive: DU-145 prostate 90.9% | K-562 leukemia 12.1% | RXF 393 renal 95.6% | SF-268 CNS 83.8% | SF-295 CNS 97.2% | SF-539 CNS 99.9% | UACC-257 melanoma 81.5% | M14 melanoma 102% | HCT-15 colon 48.5% | HT29 colon 97.3% | SNB-75 CNS 103% | SNB-19 CNS 114% | PC-3 prostate 81.1% | SK-MEL-5 melanoma 70.6% | UACC-62 melanoma 65% | LOX IMVI melanoma 32% | SK-MEL-28 melanoma 111%
active: MDA-MB-231 breast 0.0703%

CN(C)CC(C)(CN(C)C)C(=O)/C=C/c1c(Cl)cccc1Cl
inactive: DU-145 prostate 36.4% | SF-295 CNS 78.2% | UACC-257 melanoma 52.5% | M14 melanoma 12.7% | HT29 colon 12.2% | SNB-75 CNS 64.5% | U251 CNS 40.4% | PC-3 prostate 46.2% | SK-MEL-5 melanoma 56.3% | UACC-62 melanoma 20.1%
active: K-562 leukemia -8.43% | MALME-3M melanoma -67.2% | RXF 393 renal -80.8% | SF-539 CNS -2.86% | HCT-15 colon -65.6% | LOX IMVI melanoma -100% | SK-MEL-28 melanoma 4.32%

O=[N+]([O-])C=C(c1ccccc1)c1ccccc1
inactive: DU-145 prostate 87.7% | K-562 leukemia 29.4% | MALME-3M melanoma 80.2% | RXF 393 renal 78.5% | SF-268 CNS 85.7% | SF-295 CNS 89.3% | SF-539 CNS 88.2% | UACC-257 melanoma 84% | M14 melanoma 79.4% | HCT-15 colon 42.7% | HT29 colon 91.7% | SNB-75 CNS 59.4% | U251 CNS 80.1% | PC-3 prostate 76.5% | SK-MEL-5 melanoma 88.3% | UACC-62 melanoma 56.9% | SK-MEL-28 melanoma 90.4%

CN1CCC(c2ccccc2)(c2ccccc2)C(=O)C1
inactive: DU-145 prostate 102% | K-562 leukemia 65.6% | MALME-3M melanoma 90.7% | RXF 393 renal 95.7% | SF-268 CNS 104% | SF-295 CNS 85.8% | SF-539 CNS 94.3% | UACC-257 melanoma 95% | M14 melanoma 92.4% | HCT-15 colon 70.2% | HT29 colon 81.7% | SNB-75 CNS 58% | PC-3 prostate 85.7% | SK-MEL-5 melanoma 97.7% | UACC-62 melanoma 93.6% | SK-MEL-28 melanoma 119%

CC(=O)Nc1ccc(C(=O)CCl)cc1
inactive: DU-145 prostate 66% | RXF 393 renal 83.2% | SF-268 CNS 81.2% | SF-295 CNS 102% | SF-539 CNS 56.1% | UACC-257 melanoma 86% | SNB-75 CNS 84.3% | SNB-19 CNS 82.5% | U251 CNS 86.3% | PC-3 prostate 92.9% | SK-MEL-5 melanoma 107% | UACC-62 melanoma 81.3% | SK-MEL-28 melanoma 69.6%
active: K-562 leukemia 1.75% | MALME-3M melanoma -53.9% | HCT-15 colon 6.54% | HT29 colon 8.26% | LOX IMVI melanoma -53.6%
